According to PubChem BioAssay (NCATS):
Values without a mark were called inactive. Inconclusive results are not listed. Activity calls are given as the source filed them. Unless noted, calls come from the whole dose curve; as a rule, active = well fitted curve in either direction with a large enough effect (not every such curve was filed as active); inconclusive = small, poorly fitted or top-dose-only effect, or another doubt; inactive = flat fitted curve, though single readings scatter.

Experiments:
[1] = biological target: Lysosomal acid glucosylceramidase (Homo sapiens) (UniProt P04062); assay: Glucocerebrosidase-p2 (AID 348; in the data active = potency below about 10 µM; note: potency is the fitted concentration of half-maximal effect); conditions: purified GBA, blue fluorogenic substrate, 40 min
Procedure, shortened: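 Normal human glucocerebrosidase (0.2 nM) with blue fluorogenic substrate (80 uM final) in citrate/phosphate pH 5.9 with 10mM sodium taurocholate, 0.01% tween-20; 40 min RT, NaOH/glycine stop; fluorescence Ex 365/Em 440; AC50 from a titration from 0.6 nM upwards.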

[2] = AP1 Signaling Pathway (AID 357); conditions: ME-180 AP-1-bla reporter, EGF-induced, beta-lactamase ratio, 5 h; at 7.69 µM (top of the series) unless noted;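 note: ME-180 reporter cells stimulated with EGF at its EC50 level; % is set by controls: 0 for no effect and ±100 for the full control effect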
Procedure, shortened: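 Modulation of EGF-driven AP-1 transcription was assessed with a beta-lactamase reporter in ME-180 cells. Compound and EC50 EGF were co-incubated 5 hours at 37 °C before 2.5-hour CCF4 loading at room temperature and dual-emission reading.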

[3] = NFAT Signaling Pathway (AID 444); conditions: Jurkat NFAT-bla M1, carbachol, beta-lactamase ratio, 5 h; at 7.69 µM (top of the series) unless noted;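 note: carbachol stimulus at about its EC50 of 1 µM final; % is set by controls: 0 for no effect and ±100 for the full control effect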
Procedure, shortened: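 Read-out: CCF4 FRET ratio (460 nm/530 nm) after 1 h RT dye loading, used for %activity and AC50 from titration series. Cells: Jurkat NFAT-β-lactamase/M1 line, treated with compound plus 1 uM carbachol for 5 h, 37 °C.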

[4] = Stat Signaling Pathway (AID 446); conditions: ME-180 SIE beta-lactamase reporter, IL-6 stimulated, 5 h; at 7.69 µM (top of the series) unless noted;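 note: ME-180 cervical cancer cells given 40 pM IL-6 alongside compound; SIE-controlled beta-lactamase reporter measured as 460/530 nm FRET emission ratio; % is set by controls: 0 for no effect and ±100 for the full control effect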
Procedure, shortened: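 FRET read-out (405 nm excitation, 460/530 nm emission) of a beta-lactamase reporter under a STAT-inducible element in ME-180 cervical carcinoma cells. Cells with compound receive 40 pM IL-6 for 5 h. Values are normalised to AC90 stimulation and AC90 JAK-inhibitor controls.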

[5] = biological target: Glucocorticoid receptor (Homo sapiens) (UniProt P04150); assay: GR-EFC Redistribution (AID 451; calls by dose curve; note: potency is the fitted concentration of half-maximal effect); conditions: CHO-K1 GR-EFC translocation, beta-gal luminescence, 2 h
Procedure, shortened: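 Translocation of GR-ED fusion to nuclear EA restores b-gal, read by luminescence after 1 h room-temperature detection. Engineered CHO-K1 biosensor cells, 1,000/well, exposed 2 h at 37 C to titrations up to 46 uM final.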

[6] = biological target: Cytochrome P450 3A4 (Homo sapiens) (UniProt P08684); assay: qHTS Assay for Activators of Cytochrome P450 3A4 (AID 885; active = well fitted curve in the direction sought with a large enough effect; an effect the other way counts as inactive or inconclusive; note: nearly all actives have a fitted effect of over 65% in size); conditions: recombinant CYP3A4, Luciferin-PPXE luminescence, 60 min; series mostly up to 57.1 µM
Procedure, shortened: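 Luminescent readout of luciferin formed from 25 uM Luciferin-PPXE (KM level) by 20 nM CYP3A4 in 200 mM KPO4, with 60 min NADPH-driven reaction at room temperature after 10 min compound exposure. Ketoconazole (57 uM) defined 100% inhibition.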

[7] = Primary qHTS for small molecule stabilizers of the endoplasmic reticulum resident proteome: Secreted ER Calcium Modulated Protein (SERCaMP) assay (AID 1508630; active = well fitted curve in the direction sought with a large enough effect; an effect the other way counts as inactive or inconclusive; note: % is set by controls: 0 for no effect and ±100 for the full control effect); conditions: SH-SY5Y GLuc-SERCaMP (Gaussia luciferase released on ER calcium loss) secretion, thapsigargin, luminescence; series mostly up to 38.4 µM
Procedure, shortened: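 The SH-SY5Y reporter protocol was run at 3 concentrations up to 38.3 uM (primary) or 11 concentrations (follow-up): 16 h compound, 100 nM thapsigargin for 4 h, then extracellular luciferase luminescence.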

[8] = biological target: Glucocorticoid receptor (Homo sapiens) (UniProt P04150); assay: GR-GFP Redistribution (AID 450;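 active = compounds whose dose series gives a full or clear partial fitted curve of increased nuclear translocation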; note: potency is the fitted concentration of half-maximal effect); conditions: U2OS GR-GFP nuclear translocation, laser cytometry, 2 h
[9] = biological target: Mitogen-activated protein kinase 10 (Mus musculus) (UniProt Q61831); assay: JNK3 AlphaScreen Assay (AID 530); conditions: JNK3 lysate, c-Jun phosphorylation; series mostly up to 57.1 µM
Procedure, shortened: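 Kinase buffer: 20 mM Tris-HCl pH 7.6, 10 mM MgCl2, 1 mM DTT, 0.1 mM Na3VO4, 0.01% Tween-20; ATP 10 uM. Substrate biotin-GST-cJun(1-79), enzyme from activated HepG2 lysates. Detection by Ser73 phospho-antibody AlphaScreen.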

[10] = biological target: 3',5'-cyclic-AMP phosphodiesterase 4B (Homo sapiens) (UniProt Q07343); assay: qHTS Assay for Inhibitors of PDE-IV (AID 607; active = well fitted activation curve with a large enough effect in the main read-out, with a control signal flat, not every such curve was filed as active; note: % of control where 0% means no effect); conditions: HEK293 ACTOne CNG channel cells, membrane potential fluorescence; series mostly up to 22.9 µM
Procedure, shortened: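 Cell-based read-out of cAMP via a modified cyclic nucleotide-gated channel and membrane potential dye (535/590 nm) in HEK293 cells expressing PDE4 endogenously. Compounds tested up to 22.9 uM final; 100 uM RO 20-1724 reference.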

[11] = biological target: Cytochrome P450 3A4 (Homo sapiens) (UniProt P08684); assay: qHTS Assay for Inhibitors and Substrates of Cytochrome P450 3A4 (AID 884; active = well fitted curve in the direction sought with a large enough effect; an effect the other way counts as inactive or inconclusive; note: potency is the fitted concentration of half-maximal effect; nearly all actives have a fitted effect of over 50% in size); conditions: recombinant CYP3A4, Luciferin-PPXE luminescence; series mostly up to 57.1 µM
Procedure, shortened: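 Luminescent readout of luciferin produced by CYP3A4 (20 nM) dealkylation of Luciferin-PPXE, 25 uM (its KM). NADPH-driven reaction ran 60 min at RT after 10 min compound preincubation; data scaled to 57 uM ketoconazole as 100% inhibition.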

[12] = Confirmation and Secondary Assay for Modulators of Hemoglobin Beta Chain Splicing at IVS2 654 locus (AID 910; active = well fitted curve in the direction sought with a large enough effect; an effect the other way counts as inactive or inconclusive;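 note: HeLa cells stably carrying EGFP split by mutant beta-globin IVS2-654 intron; per-well total GFP intensity by laser scanning cytometry after 2-day treatment; % of control where 0% means no effect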); conditions: HeLa EGFP-654 splicing reporter, GFP fluorescence, 48 h; series mostly up to 38.3 µM
Procedure, shortened: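 Readout: per-well total peak green fluorescence (488 nm ex, 500–520 nm em) from objects 5–250 µm, reflecting correct splicing of an EGFP-654 reporter. Compounds were applied for 2 days at 37 °C to overnight-plated HeLa EGFP-654 cells; controls were DMSO and 500 nM IVS2-654 PNA.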

[13] = biological target: Cytochrome P450 2C19 (Homo sapiens) (UniProt P33261); assay: qHTS Assay for Inhibitors and Substrates of Cytochrome P450 2C19 (AID 899; active = well fitted curve in the direction sought with a large enough effect; an effect the other way counts as inactive or inconclusive; note: nearly all actives have a fitted effect of over 60% in size; note: potency is the fitted concentration of half-maximal effect); conditions: recombinant CYP2C19, luciferin-H EGE luminescence; series mostly up to 57.1 µM
Procedure, shortened: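 Luminescence readout of luciferin formed from 10uM Luciferin-H EGE (KM level) by 5 nM CYP2C19 in 50mM KPO4. 60 min NADPH-driven reaction at 37C after 10 min compound preincubation; data scaled to 57uM ketoconazole inhibition.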

[14] = qHTS Assay for Identification of Small Molecule Agonists for Hypoxia Response Element Signaling Pathway (AID 914; active = well fitted activation curve with a large enough effect in the signal ratio, with a control signal flat, not every such curve was filed as active; the % refers to the signal ratio; note: % of control where 0% means no effect); conditions: ME-180 (cervical carcinoma) HRE-bla reporter, beta-lactamase ratio, CoCl2, 17 h; activation: stronger effect = higher value
Procedure, shortened: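 In Opti-MEM containing 0.5% dialyzed FBS and 10 mM HEPES, ME-180 HRE-bla cells received a compound titration and EC50 CoCl2. They were incubated 17 hours, then CCF4-loaded 2.5 hours at room temperature before ratio reading.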

Cytochrome P450 3A4 (Homo sapiens), sequence (P08684 whole entry, looked up): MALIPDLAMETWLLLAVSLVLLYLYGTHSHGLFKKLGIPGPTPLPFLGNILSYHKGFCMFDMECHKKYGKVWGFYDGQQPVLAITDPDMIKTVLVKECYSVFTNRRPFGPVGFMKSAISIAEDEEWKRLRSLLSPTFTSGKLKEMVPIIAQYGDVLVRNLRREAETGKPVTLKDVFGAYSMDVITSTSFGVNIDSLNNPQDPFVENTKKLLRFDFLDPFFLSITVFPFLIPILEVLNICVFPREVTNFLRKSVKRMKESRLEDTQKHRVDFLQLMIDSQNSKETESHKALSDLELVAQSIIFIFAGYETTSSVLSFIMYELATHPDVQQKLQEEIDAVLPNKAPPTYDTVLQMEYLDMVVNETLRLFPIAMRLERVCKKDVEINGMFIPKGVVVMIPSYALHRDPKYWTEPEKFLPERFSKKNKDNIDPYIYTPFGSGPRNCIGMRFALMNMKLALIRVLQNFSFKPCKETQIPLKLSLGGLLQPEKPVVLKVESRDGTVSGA
Glucocorticoid receptor (Homo sapiens), sequence (P04150 whole entry, looked up, the tested form may be a part): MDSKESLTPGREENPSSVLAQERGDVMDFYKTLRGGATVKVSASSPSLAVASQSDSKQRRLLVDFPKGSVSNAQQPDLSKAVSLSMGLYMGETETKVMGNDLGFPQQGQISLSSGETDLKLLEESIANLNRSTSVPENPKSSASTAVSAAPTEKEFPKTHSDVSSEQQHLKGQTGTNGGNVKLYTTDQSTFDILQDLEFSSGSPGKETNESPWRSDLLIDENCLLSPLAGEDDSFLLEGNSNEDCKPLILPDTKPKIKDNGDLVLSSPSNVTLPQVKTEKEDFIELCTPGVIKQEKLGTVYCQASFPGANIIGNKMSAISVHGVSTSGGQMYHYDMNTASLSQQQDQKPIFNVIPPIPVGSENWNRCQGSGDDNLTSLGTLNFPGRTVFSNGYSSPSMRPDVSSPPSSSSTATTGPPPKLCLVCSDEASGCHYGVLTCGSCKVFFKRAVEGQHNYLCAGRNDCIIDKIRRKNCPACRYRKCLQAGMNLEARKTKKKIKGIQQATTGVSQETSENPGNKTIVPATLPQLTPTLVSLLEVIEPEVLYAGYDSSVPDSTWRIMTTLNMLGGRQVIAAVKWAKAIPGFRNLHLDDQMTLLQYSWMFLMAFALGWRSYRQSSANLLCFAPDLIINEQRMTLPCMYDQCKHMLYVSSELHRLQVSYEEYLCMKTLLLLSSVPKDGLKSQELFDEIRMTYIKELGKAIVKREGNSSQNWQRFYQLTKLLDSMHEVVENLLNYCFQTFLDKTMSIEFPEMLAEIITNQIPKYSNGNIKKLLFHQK
3',5'-cyclic-AMP phosphodiesterase 4B (Homo sapiens), sequence (Q07343 whole entry, looked up): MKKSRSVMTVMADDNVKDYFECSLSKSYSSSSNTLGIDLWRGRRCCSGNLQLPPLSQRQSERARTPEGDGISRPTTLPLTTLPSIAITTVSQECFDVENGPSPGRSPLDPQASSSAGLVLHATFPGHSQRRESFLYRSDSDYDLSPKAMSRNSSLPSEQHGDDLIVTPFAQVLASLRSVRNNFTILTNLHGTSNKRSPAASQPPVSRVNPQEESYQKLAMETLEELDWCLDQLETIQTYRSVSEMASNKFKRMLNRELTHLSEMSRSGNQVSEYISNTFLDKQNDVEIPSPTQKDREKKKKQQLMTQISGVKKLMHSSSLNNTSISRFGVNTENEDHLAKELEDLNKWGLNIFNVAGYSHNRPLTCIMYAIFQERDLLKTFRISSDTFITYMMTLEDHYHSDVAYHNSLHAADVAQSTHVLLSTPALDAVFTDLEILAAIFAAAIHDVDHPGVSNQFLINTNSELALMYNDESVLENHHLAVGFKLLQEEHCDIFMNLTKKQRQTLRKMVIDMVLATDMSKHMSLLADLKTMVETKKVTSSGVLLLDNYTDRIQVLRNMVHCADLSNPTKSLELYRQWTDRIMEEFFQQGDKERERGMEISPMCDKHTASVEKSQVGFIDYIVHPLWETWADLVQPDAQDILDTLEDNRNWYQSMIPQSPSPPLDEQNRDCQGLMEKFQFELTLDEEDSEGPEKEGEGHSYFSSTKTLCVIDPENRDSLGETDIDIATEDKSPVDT
Lysosomal acid glucosylceramidase (Homo sapiens), sequence (P04062 whole entry, looked up): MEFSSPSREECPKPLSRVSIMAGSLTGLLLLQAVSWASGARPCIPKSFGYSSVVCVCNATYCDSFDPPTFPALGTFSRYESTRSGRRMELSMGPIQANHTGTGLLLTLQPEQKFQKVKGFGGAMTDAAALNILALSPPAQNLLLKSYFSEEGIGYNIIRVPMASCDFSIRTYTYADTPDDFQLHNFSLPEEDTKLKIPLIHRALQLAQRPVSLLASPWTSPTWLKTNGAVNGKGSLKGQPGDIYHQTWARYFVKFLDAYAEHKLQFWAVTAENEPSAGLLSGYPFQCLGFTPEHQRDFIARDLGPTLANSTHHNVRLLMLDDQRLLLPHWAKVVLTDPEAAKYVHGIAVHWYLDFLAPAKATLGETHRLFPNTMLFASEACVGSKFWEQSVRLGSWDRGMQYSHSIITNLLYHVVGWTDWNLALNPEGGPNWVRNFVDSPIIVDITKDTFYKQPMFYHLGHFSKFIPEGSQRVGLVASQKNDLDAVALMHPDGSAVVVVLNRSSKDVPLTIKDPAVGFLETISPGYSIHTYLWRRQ
Cytochrome P450 2C19 (Homo sapiens), sequence (P33261 whole entry, looked up): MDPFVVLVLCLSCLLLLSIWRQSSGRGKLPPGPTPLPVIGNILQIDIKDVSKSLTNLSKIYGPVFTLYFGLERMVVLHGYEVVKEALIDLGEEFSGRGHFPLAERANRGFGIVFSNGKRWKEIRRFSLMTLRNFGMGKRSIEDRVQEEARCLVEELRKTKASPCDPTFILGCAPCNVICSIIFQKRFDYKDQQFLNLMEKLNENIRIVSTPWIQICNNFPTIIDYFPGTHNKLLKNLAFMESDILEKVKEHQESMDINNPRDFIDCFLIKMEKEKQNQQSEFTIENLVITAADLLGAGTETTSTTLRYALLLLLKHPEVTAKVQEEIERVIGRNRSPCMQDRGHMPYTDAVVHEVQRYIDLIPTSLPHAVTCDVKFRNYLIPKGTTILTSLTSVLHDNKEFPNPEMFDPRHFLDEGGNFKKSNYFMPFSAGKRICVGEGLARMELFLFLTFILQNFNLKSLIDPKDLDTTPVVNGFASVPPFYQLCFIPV

| SMILES | Potency [1] [µM] | activity change, negative = inhibition [2] [%] | activity change, negative = inhibition [3] [%] | activity, negative = inhibition [4] [%] | Potency [5] [µM] | Potency [6] | outcome [7] | Potency [8] [µM] | Potency [9] | Potency [10] | Potency [11] | Potency [12] | Potency [13] | activation [14] [%] |
| --- | --- | --- | --- | --- | --- | --- | --- | --- | --- | --- | --- | --- | --- | --- |
| Cn1cccc1C(=O)N1CCC[C@@]2(CCN(c3cccc(-c4ccccc4)c3)C2)C1 | > 11.4 | -10.7 | -10.5 | -14.4 | > 46 | inactive | inactive | – | – | – | – | – | – | – |
| c1cncc(-c2nc(NCCN3CCOCC3)c3ccccc3n2)c1 | > 11.4 | -8.53 | 7.81 | – | > 46 | inactive | inactive | > 46 | inactive | inactive | 7.94 µM (active) | inactive | – | – |
| O=C(Nc1cccc(F)c1)N1CCCC2(CCN(C(=O)c3ccco3)CC2)C1 | > 11.4 | -8.03 | – | 0.264 | > 46 | – | inactive | – | inactive | – | – | – | – | – |
| O=C(Oc1ccccc1)N1CCC[C@@]2(CCN(c3ccccc3)C2)C1 | > 11.4 | -15.6 | – | -1.51 | > 46 | – | inactive | – | inactive | inactive | – | – | – | – |
| O=S(=O)(c1ccccc1)N1CCC2(CCCN(c3ccncc3)C2)CC1 | > 11.4 | 22.1 | – | 9.67 | > 46 | – | inactive | – | inactive | inactive | – | – | – | – |
| O=C(c1cccc(F)c1)N1CCC2(CCCN(c3ccccc3)C2)CC1 | > 11.4 | -4.36 | -1.29 | -11.8 | > 46 | inactive | inactive | – | inactive | inactive | – | – | 5.01 µM (active) | -3.27 |
| COCCn1c(=O)c(-c2ccc(OC)cc2)nc2cnc(Nc3ccccc3)nc21 | > 11.4 | 6.46 | -9.78 | – | > 46 | – | inactive | > 9.22 | inactive | inactive | – | – | – | – |
| O=C(Nc1cccc(F)c1)N1CCC2(CC1)CCN(C(=O)c1ccncc1)CC2 | > 11.4 | -9.1 | -6.93 | -7.63 | > 46 | inactive | inactive | – | inactive | inactive | – | – | – | – |
| O=C(Nc1cccc(F)c1)N1CC2(CCN(C(=O)c3ccncc3)CC2)C1 | > 11.4 | -11.4 | 9.26 | 1.8 | > 46 | – | inactive | – | inactive | inactive | – | – | inactive | – |
